Data as given in PubChem BioAssay AID1159580 (chemical genetic matrix, 2015).
About 2,000 (36%) of roughly 5,500 compounds were called active. Not shown: some 18% with an inconclusive outcome. No stated cut-off is given here; in the data, active means normalized growth mostly below about 0.91 (no sharp cut-off); inconclusive means no clear call, values can overlap the other calls; inactive means mostly above about 0.92. The list shows a part of the results.

Assay: chemical genetic growth profiling, strain panel (AID 1159580);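 further: tested at 20 µM; growth read once vehicle control cultures reached saturation at 30 °C; 1 = growth at the plate median or of vehicle wells; lower values mean less growth of the strain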
Details: growth OD

Measured: normalized growth

CC(N)C(O)c1ccc(O)c(O)c1 (stereo unspecified)
inactive: S. cerevisiae deletion strains, locus YAL013W, strain DEP1, hits give low values 1 | S. cerevisiae deletion strains, locus YBR021W, strain FUR4, hits give low values 0.982 | S. cerevisiae deletion strains, locus YBR229C, strain ROT2, hits give low values 0.98 | S. cerevisiae deletion strains, locus YCL029C, strain bik1, hits give low values 0.981 | S. cerevisiae deletion strains, locus YDL035C, strain GPR1, hits give low values 0.988 | S. cerevisiae deletion strains, locus YDL074C, strain BRE1, hits give low values 1.02 | S. cerevisiae deletion strains, locus YDL101C, strain DUN1, hits give low values 0.998 | S. cerevisiae deletion strains, locus YDL134C, strain PPH21, hits give low values 1.01 | S. cerevisiae deletion strains, locus YDL185W, strain tfp1, hits give low values 0.977 | S. cerevisiae deletion strains, locus YDL192W, strain arf1, hits give low values 0.973 | S. cerevisiae deletion strains, locus YDR101C, strain arx1, hits give low values 0.992 | S. cerevisiae deletion strains, locus YDR150W, strain NUM1, hits give low values 0.999 | S. cerevisiae deletion strains, locus YDR162C, strain NBP2, hits give low values 1.04 | S. cerevisiae deletion strains, locus YDR318W, strain mcm21, hits give low values 0.979 | S. cerevisiae deletion strains, locus YDR388W, hits give low values 0.98 | S. cerevisiae deletion strains, locus YDR502C, strain sam2, hits give low values 0.999 | S. cerevisiae deletion strains, locus YEL061C, strain CIN8, hits give low values 0.998 | S. cerevisiae deletion strains, locus YER110C, hits give low values 0.97 | S. cerevisiae deletion strains, locus YER155C, strain BEM2, hits give low values 0.994 | S. cerevisiae deletion strains, locus YER167W, strain BCK2, hits give low values 0.98 | S. cerevisiae deletion strains, locus YGL078C, strain dbp3, hits give low values 0.994 | S. cerevisiae deletion strains, locus YGL086W, strain mad1, hits give low values 0.98 | S. cerevisiae deletion strains, locus YGL248W, strain PDE1, hits give low values 0.991 | S. cerevisiae deletion strains, locus YGR078C, strain PAC10, hits give low values 1.02 | S. cerevisiae deletion strains, locus YGR135W, strain pre9, hits give low values 1.01 | S. cerevisiae deletion strains, locus YGR229C, strain SMI1, hits give low values 1.02 | S. cerevisiae deletion strains, locus YGR252W, strain gcn5, hits give low values 0.901 | S. cerevisiae deletion strains, locus YHR030C, strain SLT2, hits give low values 0.99 | S. cerevisiae deletion strains, locus YHR079C, strain IRE1 (second series), hits give low values 0.976 | S. cerevisiae deletion strains, locus YHR094C, strain hxt1, hits give low values 0.988 | S. cerevisiae deletion strains, locus YHR129C, strain ARP1, hits give low values 0.997 | S. cerevisiae deletion strains, locus YHR200W, strain rpn10, hits give low values 0.971 | S. cerevisiae deletion strains, locus YIL066C, strain RNR3, hits give low values 0.986 | S. cerevisiae deletion strains, locus YIL073C, strain SPO22, hits give low values 0.958 | S. cerevisiae deletion strains, locus YIL125W, strain kgd1, hits give low values 0.988 | S. cerevisiae deletion strains, locus YIR030C, strain dcg1, hits give low values 0.993 | S. cerevisiae deletion strains, locus YJL095W, strain BCK1, hits give low values 1.02 | S. cerevisiae deletion strains, locus YJL134W, strain LCB3, hits give low values 0.993 | S. cerevisiae deletion strains, locus YJL168C, strain set2, hits give low values 0.984 | S. cerevisiae deletion strains, locus YJL187C, strain SWE1 (second series), hits give low values 1.01 | S. cerevisiae deletion strains, locus YJR043C, strain POL32, hits give low values 1.01 | S. cerevisiae deletion strains, locus YJR075W, strain HOC1, hits give low values 1.01 | S. cerevisiae deletion strains, locus YKL009W, strain mrt4, hits give low values 0.972 | S. cerevisiae deletion strains, locus YKL068W, hits give low values 0.991 | S. cerevisiae deletion strains, locus YKL085W, strain MDH1 (second series), hits give low values 0.98 | S. cerevisiae deletion strains, locus YKL085W, strain MDH1, hits give low values 0.98 | S. cerevisiae deletion strains, locus YKL190W, strain CNB1, hits give low values 1 | S. cerevisiae deletion strains, locus YKR001C, strain vps1, hits give low values 0.993 | S. cerevisiae deletion strains, locus YLR039C, strain RIC1, hits give low values 1.01 | S. cerevisiae deletion strains, locus YLR058C, strain SHM2, hits give low values 0.989 | S. cerevisiae deletion strains, locus YLR102C, strain apc9, hits give low values 0.989 | S. cerevisiae deletion strains, locus YLR262C, strain YPT6, hits give low values 0.997 | S. cerevisiae deletion strains, locus YLR268W, strain sec22, hits give low values 1.01 | S. cerevisiae deletion strains, locus YLR330W, strain CHS5, hits give low values 0.99 | S. cerevisiae deletion strains, locus YLR342W, strain FKS1 (second series), hits give low values 0.976 | S. cerevisiae deletion strains, locus YLR371W, strain rom2, hits give low values 0.971 | S. cerevisiae deletion strains, locus YLR418C, strain cdc73, hits give low values 1.04 | S. cerevisiae deletion strains, locus YML016C, strain PPZ1, hits give low values 0.991 | S. cerevisiae deletion strains, locus YML032C, strain rad52, hits give low values 0.971 | S. cerevisiae deletion strains, locus YML124C, strain tub3, hits give low values 0.983 | S. cerevisiae deletion strains, locus YMR078C, strain ctf18, hits give low values 0.971 | S. cerevisiae deletion strains, locus YMR223W, strain ubp8, hits give low values 0.968 | S. cerevisiae deletion strains, locus YMR263W, strain SAP30, hits give low values 1.02 | S. cerevisiae deletion strains, locus YMR307W, strain GAS1, hits give low values 0.95 | S. cerevisiae deletion strains, locus YNL067W, strain RPL9B, hits give low values 1.02 | S. cerevisiae deletion strains, locus YNL128W, strain TEP1, hits give low values 0.996 | S. cerevisiae deletion strains, locus YNL153C, strain GIM3, hits give low values 1.03 | S. cerevisiae deletion strains, locus YNL233W, strain BNI4, hits give low values 1.02 | S. cerevisiae deletion strains, locus YNL250W, strain rad50, hits give low values 0.978 | S. cerevisiae deletion strains, locus YNL271C, strain bni1, hits give low values 0.973 | S. cerevisiae deletion strains, locus YNL298W, strain CLA4, hits give low values 0.982 | S. cerevisiae deletion strains, locus YNL307C, strain MCK1, hits give low values 0.99 | S. cerevisiae deletion strains, locus YNL322C, strain KRE1, hits give low values 0.997 | S. cerevisiae deletion strains, locus YNR052C, strain pop2, hits give low values 0.959 | S. cerevisiae deletion strains, locus YOL006C, strain TOP1, hits give low values 1.02 | S. cerevisiae deletion strains, locus YOL012C, strain htz1 0.931 | S. cerevisiae deletion strains, locus YOL147C, strain pex11, hits give low values 0.983 | S. cerevisiae deletion strains, locus YOR061W, strain CKA2, hits give low values 0.998 | S. cerevisiae deletion strains, locus YOR069W, strain VPS5, hits give low values 0.991 | S. cerevisiae deletion strains, locus YOR136W, strain idh2, hits give low values 0.972 | S. cerevisiae deletion strains, locus YOR144C, strain elg1, hits give low values 0.977 | S. cerevisiae deletion strains, locus YOR184W, strain ser1, hits give low values 0.971 | S. cerevisiae deletion strains, locus YOR316C, strain cot1, hits give low values 0.981 | S. cerevisiae deletion strains, locus YPL055C, strain LGE1, hits give low values 1.03 | S. cerevisiae deletion strains, locus YPL241C, strain CIN2, hits give low values 1 | S. cerevisiae deletion strains, locus YPR119W, strain clb2, hits give low values 0.995 | S. cerevisiae deletion strains, locus YPR141C, strain kar3, hits give low values 0.976 | S. cerevisiae deletion strains, locus YPR163C, strain tif3, hits give low values 0.987 | S. cerevisiae deletion strains, locus YPR167C, strain met16, hits give low values 0.986 | S. cerevisiae deletion strains, strain wtn01, hits give low values 1.01 | S. cerevisiae strains, strain wild type, hits give low values 0.994
